Screening results (PubChem BioAssay)
A340 absorber: compounds absorbing at 340 nm | compound absorbance at 340 nm, fold over control | fold change at 10 µM | 65,000 tested, under 10 active | AID 708;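 active means at 10 µM dose, initial 340 nm absorbance at least 2 fold that of control wells; inactive means change under 2 fold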;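 further: initial absorbance extrapolated from kinetic A340 decline of NADH oxidation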
Spn DPM-DC inh: inhibitors of Streptococcus pneumoniae diphosphomevalonate decarboxylase; purified DPM-DC, PK/LDH coupled NADH fluorescence; calls only at 10 µM; 0.49% of 65,000 active; AID 556;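 active means the 320 compounds with the highest percent inhibition in the single-dose primary screen, excluding strongly autofluorescent ones, cut at about 32% in these data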;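 further: kinetic rate of NADH fluorescence loss reporting ADP formed by the decarboxylase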
MK inhibit: S. pneumoniae mevalonate kinase inhibition; purified MK, PK/LDH-coupled NADH absorbance 340 nm; inhibition, % at 10 µM; 0.48% of 65,000 active; AID 555;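 active means ranked among the strongest by inhibition in the single 10 µM screen, a fixed top-ranked set picked for dose follow-up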
Fluor 339 460: intrinsic fluorescence of library compounds, ex339/em460 – biochemical, MLSMR library, data from DPM-DC assay, artefact control, profiling panel | compound autofluorescence, ex339/em460 nm, NADH buffer; hits give high values; 1 = no-compound wells, NADH background | 5.5% of 65,000 active | fluorescence fold increase at 10 µM;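 active means at 10 µM, mean starting fluorescence two-fold or more over control wells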;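 further: signal is the first read of a kinetic run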
NADH enzymes: blocks coupling enzymes of NAD/NADH assays; coupled PK/LDH NADH assays, four targets; 0.02% of 65,000 active; IC50, µM (doses to about 10 µM);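 active means single-dose screening hits from any of four coupled enzyme assays that gave an IC50 when retested across doses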;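 further: the DPM-DC format reads NADH fluorescence rather than 340 nm absorbance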
Spn PMK inh: S. pneumoniae PMK inhibition. AID 539. purified PMK, PK/LDH-coupled NADH absorbance 340 nm. inhibition, % at 10 µM. 0.49% of 65,000 active;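 active means top-ranked compounds by inhibition in the single 10 µM screen, taking a fixed number of the strongest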
Numbers stand for hits. Hits are enriched below; roughly 6.5% of the tested compounds scored in any of these assays.

For COc1ccc(-n2nnnc2Sc2ccc(S(=O)(=O)N3CCOCC3)cn2)cc1 the results were A340 absorber inactive, Spn DPM-DC inh inactive, MK inhibit inactive, Fluor 339 460 inactive, NADH enzymes inactive and Spn PMK inh inactive.
For CCOC(=O)N1CCN(Cc2nc3c(c(=O)n(C)c(=O)n3C)n2CCCc2ccccc2)CC1 the results were A340 absorber inactive, Spn DPM-DC inh inactive, MK inhibit inactive, Fluor 339 460 inactive, NADH enzymes inactive and Spn PMK inh inactive.
`CCN(CCO)Cc1cc(=O)oc2c(C)c(C)ccc12` gave A340 absorber inactive, Spn DPM-DC inh inactive, MK inhibit inactive, Fluor 339 460 inactive, NADH enzymes inactive and Spn PMK inh inactive.
`COc1ccc(-c2cn3cccnc3n2)cc1NC(=O)C1CCCC1` gave A340 absorber inactive, MK inhibit inactive, Fluor 339 460 4.8, NADH enzymes inactive and Spn PMK inh inactive.
For Cn1c(=O)c2c(SCC(=O)NCc3ccco3)nc(CC(C)(C)C)nc2n(C)c1=O the results were A340 absorber inactive, Spn DPM-DC inh inactive, MK inhibit inactive, Fluor 339 460 inactive, NADH enzymes inactive and Spn PMK inh inactive.
Screening NC(=O)CSc1nnc(-c2ccc(S(=O)(=O)N3CCOCC3)cc2)n1CC1CCCO1 (centres undefined) returned A340 absorber inactive, Spn DPM-DC inh inactive, MK inhibit inactive, Fluor 339 460 inactive, NADH enzymes inactive and Spn PMK inh inactive.
CCOc1ccc2nc3ccc4[nH]onc4c3c2c1 was read as A340 absorber inactive, MK inhibit inactive, Fluor 339 460 2.3, NADH enzymes inactive and Spn PMK inh inactive.
For Cc1ccc(-c2cc(C(=O)NC3=NCCS3)c3cc(Br)ccc3n2)o1 the results were A340 absorber inactive, Spn DPM-DC inh inactive, MK inhibit inactive, Fluor 339 460 inactive, NADH enzymes inactive and Spn PMK inh inactive.
COc1ccc2[nH]c(=O)c(CN(CCCN(C)C)C(=O)Nc3ccccc3)cc2c1 was read as A340 absorber inactive, Spn DPM-DC inh inactive, MK inhibit inactive, Fluor 339 460 2.73, NADH enzymes inactive and Spn PMK inh inactive.
Screening CC1CCCN(c2oc(-c3cccc4ccccc34)nc2C#N)C1 (centres undefined) returned A340 absorber inactive, MK inhibit inactive, Fluor 339 460 3.8, NADH enzymes inactive and Spn PMK inh inactive.
Cc1ccccc1-c1coc2cc(O)ccc2c1=O was read as A340 absorber inactive, MK inhibit inactive, Fluor 339 460 3.9, NADH enzymes inactive and Spn PMK inh inactive.
Screening Cc1ccc(S(=O)(=O)N(C)CC(=O)N2CCCc3ccccc32)cc1 returned A340 absorber inactive, Spn DPM-DC inh inactive, MK inhibit inactive, Fluor 339 460 inactive, NADH enzymes inactive and Spn PMK inh inactive.
c1coc(-c2nnc3sc(-c4cccs4)nn23)c1 was read as A340 absorber inactive, Spn DPM-DC inh inactive, MK inhibit inactive, Fluor 339 460 inactive, NADH enzymes inactive and Spn PMK inh inactive.
CCOC(=O)Oc1ccc2oc(=O)cc(C)c2c1 was read as A340 absorber inactive, Spn DPM-DC inh inactive, MK inhibit inactive, Fluor 339 460 inactive, NADH enzymes inactive and Spn PMK inh inactive.
Screening CC1(C)Cc2nc3sc4c(N(CCO)CCO)ncnc4c3cc2CO1 returned A340 absorber inactive, MK inhibit inactive, Fluor 339 460 2.3, NADH enzymes inactive and Spn PMK inh inactive.
Screening O=S1(=O)c2cccc3cccc(c23)N1Cc1ccc(-c2nnco2)cc1 returned A340 absorber inactive, Spn DPM-DC inh inactive, MK inhibit inactive, Fluor 339 460 2.8, NADH enzymes inactive and Spn PMK inh inactive.
COc1ccc(-c2cc3nc(C)c(CCC(=O)NCc4ccco4)c(C)n3n2)c(OC)c1 was read as A340 absorber inactive, Spn DPM-DC inh inactive, MK inhibit inactive, Fluor 339 460 2.2, NADH enzymes inactive and Spn PMK inh inactive.
For COc1cc2[nH]c3c(N4CCN(c5ccc(Cl)cc5)CC4)ncnc3c2cc1OC the results were A340 absorber inactive, Spn DPM-DC inh inactive, MK inhibit inactive, Fluor 339 460 2.4, NADH enzymes inactive and Spn PMK inh inactive.
For CC1(C)CC(c2csc(N)n2)CCO1 (centres undefined) the results were A340 absorber inactive, Spn DPM-DC inh inactive, MK inhibit inactive, Fluor 339 460 inactive, NADH enzymes inactive and Spn PMK inh inactive.
